Measured values taken from PubChem BioAssay AID1159580 (chemical genetic matrix, 2015).
The whole screen tested about 5,500 compounds, of which about 2,000 (36%) were called active. Another 18% or so got no clear call; they are omitted. Cut-off read from the data, not from the text of the source: active = normalized growth mostly below about 0.91 (no sharp cut-off); inconclusive = no clear call, values can overlap the other calls; inactive = mostly above about 0.92. The list shows a part of the results.

Experiment: chemical genetic growth profiling, strain panel (AID 1159580);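 note: tested at 20 µM; growth read once vehicle control cultures reached saturation at 30 °C; 1 = growth at the plate median or of vehicle wells; lower values mean less growth of the strain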
Conditions: growth OD

Measured: normalized growth

C/C=C1\[C@H]2C=C(C)C[C@]1(N)c1ccc(=O)[nH]c1C2
inactive: S. cerevisiae deletion strains, locus YJR075W, strain HOC1, hits give low values 0.997 | S. cerevisiae deletion strains, locus YKL009W, strain mrt4, hits give low values 1.01 | S. cerevisiae deletion strains, locus YKL068W, hits give low values 1.01 | S. cerevisiae deletion strains, locus YKL085W, strain MDH1 (second series), hits give low values 1 | S. cerevisiae deletion strains, locus YKL085W, strain MDH1, hits give low values 1 | S. cerevisiae deletion strains, locus YKL160W, strain elf1, hits give low values 0.989 | S. cerevisiae deletion strains, locus YKL190W, strain CNB1, hits give low values 1.01 | S. cerevisiae deletion strains, locus YKR001C, strain vps1, hits give low values 1.03 | S. cerevisiae deletion strains, locus YKR026C, strain gcn3, hits give low values 1.02 | S. cerevisiae deletion strains, locus YKR091W, strain srl3, hits give low values 1.02 | S. cerevisiae deletion strains, locus YLL001W, strain dnm1, hits give low values 1.02 | S. cerevisiae deletion strains, locus YLL026W, hits give low values 1.01 | S. cerevisiae deletion strains, locus YLL041C, strain sdh2, hits give low values 1.02 | S. cerevisiae deletion strains, locus YLR027C, strain aat2, hits give low values 1.02 | S. cerevisiae deletion strains, locus YLR039C, strain RIC1, hits give low values 1.05 | S. cerevisiae deletion strains, locus YLR058C, strain SHM2, hits give low values 1.01 | S. cerevisiae deletion strains, locus YLR102C, strain apc9, hits give low values 1.02 | S. cerevisiae deletion strains, locus YLR113W, strain HOG1, hits give low values 1.01 | S. cerevisiae deletion strains, locus YLR221C, strain rsa3, hits give low values 1.01 | S. cerevisiae deletion strains, locus YLR258W, strain gsy2, hits give low values 1.03 | S. cerevisiae deletion strains, locus YLR262C, strain YPT6 (second series), hits give low values 1.01 | S. cerevisiae deletion strains, locus YLR262C, strain YPT6, hits give low values 1.05 | S. cerevisiae deletion strains, locus YLR268W, strain sec22, hits give low values 0.992 | S. cerevisiae deletion strains, locus YLR320W, strain mms22, hits give low values 1.04 | S. cerevisiae deletion strains, locus YLR330W, strain CHS5, hits give low values 1.01 | S. cerevisiae deletion strains, locus YLR342W, strain FKS1 (second series), hits give low values 1.04 | S. cerevisiae deletion strains, locus YLR342W, strain FKS1, hits give low values 1.02 | S. cerevisiae deletion strains, locus YLR357W, strain rsc2, hits give low values 1.06 | S. cerevisiae deletion strains, locus YLR370C, strain arc18, hits give low values 1.02 | S. cerevisiae deletion strains, locus YLR371W, strain rom2, hits give low values 1.01 | S. cerevisiae deletion strains, locus YLR384C, strain iki3, hits give low values 1.02 | S. cerevisiae deletion strains, locus YLR418C, strain cdc73, hits give low values 1.02 | S. cerevisiae deletion strains, locus YML016C, strain PPZ1, hits give low values 1 | S. cerevisiae deletion strains, locus YML032C, strain rad52, hits give low values 1.01 | S. cerevisiae deletion strains, locus YML120C, strain ndi1, hits give low values 1.02 | S. cerevisiae deletion strains, locus YML124C, strain tub3, hits give low values 1.01 | S. cerevisiae deletion strains, locus YMR058W, strain fet3, hits give low values 1.02 | S. cerevisiae deletion strains, locus YMR078C, strain ctf18, hits give low values 1.02 | S. cerevisiae deletion strains, locus YMR125W, strain sto1, hits give low values 1.03 | S. cerevisiae deletion strains, locus YMR129W, hits give low values 1.03 | S. cerevisiae deletion strains, locus YMR205C, strain PFK2, hits give low values 1.07 | S. cerevisiae deletion strains, locus YMR223W, strain ubp8, hits give low values 1.03 | S. cerevisiae deletion strains, locus YMR231W, strain pep5, hits give low values 1.02 | S. cerevisiae deletion strains, locus YMR263W, strain SAP30, hits give low values 1 | S. cerevisiae deletion strains, locus YMR307W, strain GAS1, hits give low values 1.02 | S. cerevisiae deletion strains, locus YNL067W, strain RPL9B, hits give low values 1 | S. cerevisiae deletion strains, locus YNL071W, strain lat1, hits give low values 1.02 | S. cerevisiae deletion strains, locus YNL128W, strain TEP1, hits give low values 1.02 | S. cerevisiae deletion strains, locus YNL153C, strain GIM3, hits give low values 1 | S. cerevisiae deletion strains, locus YNL183C, strain NPR1, hits give low values 0.956 | S. cerevisiae deletion strains, locus YNL209W, strain ssb2, hits give low values 1.02 | S. cerevisiae deletion strains, locus YNL233W, strain BNI4, hits give low values 0.983 | S. cerevisiae deletion strains, locus YNL248C, strain rpa49, hits give low values 1.01 | S. cerevisiae deletion strains, locus YNL250W, strain rad50, hits give low values 1.01 | S. cerevisiae deletion strains, locus YNL271C, strain bni1, hits give low values 1.02 | S. cerevisiae deletion strains, locus YNL298W, strain CLA4, hits give low values 1.02 | S. cerevisiae deletion strains, locus YNL307C, strain MCK1, hits give low values 1.02 | S. cerevisiae deletion strains, locus YNL322C, strain KRE1 (second series), hits give low values 1.01 | S. cerevisiae deletion strains, locus YNL322C, strain KRE1, hits give low values 1.01 | S. cerevisiae deletion strains, locus YNR049C, strain mso1, hits give low values 1.03 | S. cerevisiae deletion strains, locus YNR052C, strain pop2, hits give low values 1.02 | S. cerevisiae deletion strains, locus YOL006C, strain TOP1, hits give low values 1.05 | S. cerevisiae deletion strains, locus YOL012C, strain htz1 0.803 | S. cerevisiae deletion strains, locus YOL147C, strain pex11, hits give low values 1.01 | S. cerevisiae deletion strains, locus YOR001W, strain rrp6, hits give low values 1 | S. cerevisiae deletion strains, locus YOR061W, strain CKA2, hits give low values 1.02 | S. cerevisiae deletion strains, locus YOR069W, strain VPS5, hits give low values 1.01 | S. cerevisiae deletion strains, locus YOR070C, strain gyp1, hits give low values 1.02 | S. cerevisiae deletion strains, locus YOR080W, strain dia2, hits give low values 1.02 | S. cerevisiae deletion strains, locus YOR083W, strain WHI5, hits give low values 0.992 | S. cerevisiae deletion strains, locus YOR106W, strain vam3, hits give low values 1.01 | S. cerevisiae deletion strains, locus YOR136W, strain idh2, hits give low values 1.02 | S. cerevisiae deletion strains, locus YOR144C, strain elg1, hits give low values 1.01 | S. cerevisiae deletion strains, locus YOR184W, strain ser1, hits give low values 1.04 | S. cerevisiae deletion strains, locus YOR231W, strain MKK1, hits give low values 1.01 | S. cerevisiae deletion strains, locus YOR265W, strain rbl2, hits give low values 1.02 | S. cerevisiae deletion strains, locus YOR270C, strain vph1, hits give low values 1.02 | S. cerevisiae deletion strains, locus YOR290C, strain snf2, hits give low values 1.01 | S. cerevisiae deletion strains, locus YOR316C, strain cot1, hits give low values 1.01 | S. cerevisiae deletion strains, locus YPL051W, strain arl3, hits give low values 0.996 | S. cerevisiae deletion strains, locus YPL055C, strain LGE1, hits give low values 1.02 | S. cerevisiae deletion strains, locus YPL078C, strain atp4, hits give low values 0.991 | S. cerevisiae deletion strains, locus YPL106C, strain sse1, hits give low values 1.06 | S. cerevisiae deletion strains, locus YPL240C, strain hsp82, hits give low values 1.03 | S. cerevisiae deletion strains, locus YPL241C, strain CIN2, hits give low values 1.01 | S. cerevisiae deletion strains, locus YPL256C, strain CLN2, hits give low values 0.99 | S. cerevisiae deletion strains, locus YPR119W, strain clb2, hits give low values 1.01 | S. cerevisiae deletion strains, locus YPR141C, strain kar3, hits give low values 1.01 | S. cerevisiae deletion strains, locus YPR163C, strain tif3, hits give low values 1.02 | S. cerevisiae deletion strains, locus YPR167C, strain met16, hits give low values 1.01 | S. cerevisiae deletion strains, strain wtn01, hits give low values 1.01 | S. cerevisiae strains, strain wild type, hits give low values 1.02
